Reference: PubChem BioAssay (EPA / NIEHS)
Where “and” joins values, the source holds several entries; their conditions need not be identical. Equal values may be shown once. Results filed as inconclusive are left out. Calls of active or inactive are those of the source. How the source made its calls, unless noted: active means hit-call score of the fitted dose curve at least 0.9, where 1 is the maximum; inconclusive means response in the unintended direction; inactive means score below 0.9.

What was measured:
[1] = read-out: UDP glucuronosyltransferase (UGT1A1), UGT1A1 (gene 54658); assay: LTEA_HepaRG_UGT1A1: Life Technologies and Expression Analysis (LTEA) Assay for UDP glucuronosyltransferase (UGT1A1) using HepaRG (AID 2283538; active means hit-call score of the fitted dose curve at least 0.9, where 1 is the maximum; inactive means score below 0.9); conditions: mRNA level, 48 h; actives raise or lower the signal
Outline: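 UGT1A1 transcript level, measured by qRT-PCR with three housekeeping genes for normalization, after 48 h treatment of human HepaRG cells (0.5% DMSO, duplicates, up to 100 uM, half-log steps, 8 points). Curves fit both directions against DMSO baseline.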

[2] = read-out: UDP glucuronosyltransferase (UGT1A6), UGT1A6 (gene 54578); assay: LTEA_HepaRG_UGT1A6: Life Technologies and Expression Analysis (LTEA) Assay for UDP glucuronosyltransferase (UGT1A6) using HepaRG (AID 2283539; active means hit-call score of the fitted dose curve at least 0.9, where 1 is the maximum; inactive means score below 0.9); conditions: mRNA level, 48 h; actives raise or lower the signal
Outline: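 Expression was quantified by TaqMan qRT-PCR on Fluidigm arrays with ACTB/GAPDH/POLR2A normalization and bidirectional fitting against 0.5% DMSO. HepaRG cells (~100,000/well) were treated in duplicate for 48 h at eight half-log concentrations up to 100 uM in serum-free induction medium.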

[3] = read-out: X-box binding protein 1 (XBP1), XBP1 (gene 7494); assay: LTEA_HepaRG_XBP1: Life Technologies and Expression Analysis (LTEA) Assay for X-box binding protein 1 (XBP1) using HepaRG (AID 2283540; active means hit-call score of the fitted dose curve at least 0.9, where 1 is the maximum; inactive means score below 0.9); conditions: mRNA level, 48 h; actives raise or lower the signal
Outline: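 XBP1 transcript by qRT-PCR (housekeeping-normalized: ACTB, GAPDH, POLR2A) after 48 h chemical treatment of HepaRG cells, 8-point half-log series topping at 100 uM, vehicle 0.5% DMSO. Gain and loss of signal fitted relative to DMSO.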

[4] = ATG_XTT_Cytotoxicity: Cytotoxicity Assessment in the Attagene TRANS-FACTORIAL HepG2 Assay (AID 2283584);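 on AC50: cells exposed to compound for 24 h before reading; active means loss of viability signal versus DMSO baseline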
Outline: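 Viability endpoint from XTT after 24 h chemical exposure of reporter-transfected human HepG2 liver cells; signal loss fitted relative to DMSO negative control.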

[5] = TOX21_p53_BLA_p3_viability: Viability Assessment in the Tox21 HCT-116 p53 Agonism Beta-lactamase Assay, Phase 3 (AID 2283593);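 further: cells exposed to compound for 16 h before reading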
Outline: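 HCT116 cells, 4000/well, dosed 5 h after plating by pin transfer (217-fold dilution from DMSO stock) and incubated 16 h at 37C, 5% CO2. Viability read as ATP luminescence with CellTiter-Glo after 30 min at room temperature.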

[6] = molecular target: Cellular tumor antigen p53 (Homo sapiens) (UniProt P04637); assay: TOX21_p53_BLA_p3_ratio: Tox21 HCT-116 p53 Agonism Beta-lactamase Assay, Ratio, Phase 3 (AID 2283596)
Cellular tumor antigen p53 (Homo sapiens), sequence (P04637 whole entry, looked up): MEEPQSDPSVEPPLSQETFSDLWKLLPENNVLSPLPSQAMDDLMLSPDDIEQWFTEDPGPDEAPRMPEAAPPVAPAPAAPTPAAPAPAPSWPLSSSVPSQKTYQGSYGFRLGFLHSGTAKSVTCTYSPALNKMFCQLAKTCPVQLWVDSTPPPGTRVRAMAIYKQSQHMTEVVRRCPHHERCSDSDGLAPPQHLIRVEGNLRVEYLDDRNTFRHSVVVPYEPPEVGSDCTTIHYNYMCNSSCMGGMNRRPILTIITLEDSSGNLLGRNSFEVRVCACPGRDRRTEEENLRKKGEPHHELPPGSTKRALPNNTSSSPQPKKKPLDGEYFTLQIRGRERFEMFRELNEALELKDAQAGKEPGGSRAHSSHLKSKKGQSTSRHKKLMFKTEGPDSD
Outline: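 Cells were seeded at 4000/well, rested 5 h at 37C, then dosed with DMSO compound solutions (217-fold dilution) for 16 h. CCF4-AM substrate was loaded for 2 h at room temperature, and the 460/530 nm emission ratio was fitted for gain of signal versus DMSO.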

[7] = molecular target: Cellular tumor antigen p53 (Homo sapiens) (UniProt P04637); assay: TOX21_p53_BLA_p5_ratio: Tox21 HCT-116 p53 Agonism Beta-lactamase Assay, Ratio, Phase 5 (AID 2283599)
Outline: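 HCT-116 p53-bla cells (4000/well) plated 5 h, dosed with compound (217-fold DMSO dilution) for 16 h at 37 C; CCF4-AM substrate 2 h at room temperature. Activity is the 460/530 nm emission ratio (405 nm excitation), fitted in gain-of-signal direction versus DMSO.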

[8] = molecular target: Cellular tumor antigen p53 (Homo sapiens) (UniProt P04637); assay: TOX21_p53_BLA_p4_ratio: Tox21 HCT-116 p53 Agonism Beta-lactamase Assay, Ratio, Phase 4 (AID 2283601)
Outline: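 HCT-116 p53 beta-lactamase reporter cells (4000/well) preincubated 5 h, then compound (217-fold dilution of DMSO stock) for 16 h at 37C. CCF4-AM substrate added 2 h at room temperature; 460/530 nm emission ratio fitted upward versus DMSO.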

[9] = Tanguay_ZF_120hpf_MORT_legacy: (Legacy) Oregon State University Tanguay Lab 120 Hour Post-fertilization zebrafish Assay for Mortality (AID 2283633)
Outline: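 Static waterborne exposure from 6 to 120 hpf at 28C of single dechorionated wild-type (5D) embryos per well, 0.64% DMSO final. Death recorded present/absent by brightfield at 24 and 120 hpf.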

[10] = Tanguay_ZF_120hpf_AXIS_legacy: (Legacy) Oregon State University Tanguay Lab 120 Hour Post-fertilization zebrafish Assay for Body Axis Malformation (AID 2283635)
Outline: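 Binary scoring of axis defects at 120 hpf under brightfield, fitted positive versus DMSO. Tropical 5D embryos, chorion removed by pronase at 4 hpf, were singly exposed in sealed, dark plates at 28C from 6 hpf; DMSO 0.64% final.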

[11] = Tanguay_ZF_120hpf_EYE_legacy: (Legacy) Oregon State University Tanguay Lab 120 Hour Post-fertilization zebrafish Assay for Eye Malformation (AID 2283636);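 further: binary presence or absence of eye malformation scored by brightfield in 120 hpf larvae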
Outline: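 5D wild-type embryos, pronase-dechorionated at 4 hpf; static exposure 6–120 hpf, 28C, dark; DMSO 0.64% final; 5uM trimethyltin chloride positive control. Binary eye-defect scoring at 120 hpf; dead embryos not scored.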

[12] = Tanguay_ZF_120hpf_SNOU_legacy: (Legacy) Oregon State University Tanguay Lab 120 Hour Post-fertilization zebrafish Assay for Snout Malformation (AID 2283637)
Outline: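 Binary brightfield scoring of snout malformation at 120 hpf. Dechorionated 5D wild-type embryos, one per well, static exposure from 6 hpf at 28C, sealed and dark; final DMSO 0.64% (vol/vol), DMSO as baseline; 5uM trimethyltin chloride positive control.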

[13] = Tanguay_ZF_120hpf_JAW_legacy: (Legacy) Oregon State University Tanguay Lab 120 Hour Post-fertilization zebrafish Assay for Jaw Malformation (AID 2283638)
Outline: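 Binary jaw-malformation call at 120 hpf by brightfield microscopy. Embryos (Tropical 5D strain, chorion removed at 4 hpf) were dosed statically at 6 hpf, one per well, at 28C with 0.64% DMSO. Embryos that died were not scored.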

[14] = Tanguay_ZF_120hpf_OTIC_legacy: (Legacy) Oregon State University Tanguay Lab 120 Hour Post-fertilization zebrafish Assay for Otic Vesicle Malformation (AID 2283639)
Outline: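 Binary scoring of otic vesicle defects at 120 hpf in zebrafish (Tropical 5D) held under static exposure at 28C, sealed and shaded, with final DMSO 0.64%. Embryos dying by 24 or 120 hpf excluded; fitted positively against DMSO.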

[15] = molecular target: Cellular tumor antigen p53 (Homo sapiens) (UniProt P04637); assay: TOX21_p53_BLA_p2_ratio: Tox21 HCT-116 p53 Agonism Beta-lactamase Assay, Ratio, Phase 2 (AID 2283592)
Outline: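 Read-out is the blue/green (460/530 nm, 405 nm excitation) ratio after 2 h CCF4-AM loading, fitted as gain versus DMSO. Compounds, pinned at 217-fold dilution from DMSO stocks, stayed 16 h on HCT-116 beta-lactamase reporter cells seeded 5 h earlier.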

[16] = TOX21_p53_BLA_p4_viability: Viability Assessment in the Tox21 HCT-116 p53 Agonism Beta-lactamase Assay, Phase 4 (AID 2283597);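 further: hits lower the luminescence signal meaning cytotoxicity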
Outline: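 Cytotoxicity as reduced cellular ATP (CellTiter-Glo luminescence, 30 min room temperature), measured in the same wells following the CCF4 FRET p53 reading. Human HCT-116 cells received compounds in DMSO (217-fold dilution) for 16 h.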

[17] = TOX21_p53_BLA_p5_viability: Viability Assessment in the Tox21 HCT-116 p53 Agonism Beta-lactamase Assay, Phase 5 (AID 2283600)
Outline: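 Viability came from CellTiter-Glo ATP luminescence, read after 30 min at room temperature. Before this, HCT-116 p53-bla cells (4000/well) had 16 hours of compound exposure at 37C, with DMSO stocks diluted 217-fold on transfer.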

[18] = TOX21_p53_BLA_p2_viability: Viability Assessment in the Tox21 HCT-116 p53 Agonism Beta-lactamase Assay, Phase 2 (AID 2283591);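 further: compound exposure lasted 16 h at 37 °C; actives lower the ATP signal meaning cytotoxicity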
Outline: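 HCT116 p53-bla cells, 4000/well, dosed after 5 h plating (217-fold dilution of DMSO stocks) and incubated 16 h at 37C. Viability taken as cellular ATP by CellTiter-Glo luminescence after 30 min RT; signal loss marks cytotoxicity.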

[19] = Tanguay_ZF_120hpf_YSE_legacy: (Legacy) Oregon State University Tanguay Lab 120 Hour Post-fertilization zebrafish Assay for Yolk Sac Edema (AID 2283634)
Outline: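 Presence or absence of yolk sac edema was recorded at 120 hpf in surviving larvae. These were wild-type Tropical 5D embryos, chorion removed at 4 hpf, held in static exposure at 28C from 6 hpf with 0.64% DMSO vehicle.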

Measured: AC50

CCCCC(CC)COC(=O)CCCCC(=O)OCC(CC)CCCC (stereo not given)
not listed: [15] | [16] | [17] | [18] | [19]
inactive: all other assays above

CC(=O)NC1(c2cccc(F)c2)CCN(CC[C@@]2(c3ccc(Cl)c(Cl)c3)CN(c3ccccc3)C(=O)CO2)CC1
inactive: [2] | [3] | [9] | [11] | [12] | [14]
active: [1] 41.5 µM | [15] 71.4 µM | [6] 71.6 µM | [16] 46.2 µM | [7] 70.3 µM | [8] 65 µM

Cc1ccc(S(=O)(=O)O)c(C)c1
inactive: [4] | [15] | [6] | [16] | [7] | [8]

COC(=O)CCCCC(=O)OC
not listed: [5] | [17] | [18] | [19]
inactive: all other assays above

COCC(C)OCC(C)O (stereo not given)
active: [3] 50 µM
inactive: [1] | [2] | [4] | [9] | [11] | [12] | [13] | [14]

O=C(O)c1ccccc1C(c1ccc(O)cc1)c1ccc(O)cc1
inactive: [1] | [2] | [3] | [9] | [10] | [11] | [12] | [13] | [14]

CC(O)CO (stereo not given)
not listed: [4] | [5] | [13] | [17] | [18] | [19]
inactive: all other assays above

CC(C)(C)c1cc(C(C)(C)C)c(O)c(C(C)(C)C)c1
active: [1] 13.9 µM | [2] 14.5 µM
not listed: [4] | [5] | [8] | [14] | [17] | [18] | [19]
inactive: all other assays above

Cc1cc(C)c(O)c(C)c1
active: [1] 8.27 µM
not listed: [4] | [11] | [18] | [19]
inactive: all other assays above

CCCCCCC(=O)O
not listed: [5] | [7] | [11] | [17] | [18] | [19]
inactive: all other assays above

CCC(=C(c1ccc(O)cc1)c1ccc(OCCN(C)C)cc1)c1ccccc1
active: [4] 18.4 µM and 34.2 µM and 6.67 µM
inactive: [1] | [2] | [3] | [9] | [10] | [11] | [12] | [13] | [14]

O=C(OCCOCCOC(=O)c1ccccc1)c1ccccc1
not listed: [5] | [17] | [18] | [19]
inactive: all other assays above

CCCOc1sc(C(=O)N2CCC(c3cc(CN)ccc3F)CC2)c(C)c1Br
active: [18] 43.2 µM | [15] 80.1 µM | [6] 80.4 µM | [16] 31.7 µM | [7] 80.7 µM | [17] 80.1 µM | [8] 72.2 µM
not listed: [4] | [5] | [12] | [19]
inactive: all other assays above

C#C[C@]1(O)CC[C@H]2[C@@H]3CCC4=CC(=O)CC[C@@H]4[C@H]3CC[C@@]21C
inactive: [2] | [3] | [4] | [9] | [19] | [10] | [11] | [12] | [13] | [14]
active: [1] 2.19 µM

CCCCCCCCCCCCCCCS(=O)(=O)Oc1ccccc1
active: [1] 8.01 µM
not listed: [5] | [6] | [11] | [17] | [18] | [19]
inactive: all other assays above

c1ccc2c(c1)ccc1ccccc12
active: [1] 7.77 µM
not listed: [5] | [7] | [14] | [17] | [18] | [19]
inactive: all other assays above

CC(=O)CC(C)(C)O
not listed: [5] | [11] | [16] | [17] | [18] | [19]
inactive: all other assays above

CCN(CC)CCNc1ccc(CNC=O)c2sc3ccc(OC)cc3c(=O)c12
inactive: [5] | [16] | [9] | [10] | [11] | [13]
active: [1] 44 µM | [2] 72 µM | [3] 30.6 µM | [15] 10.2 µM | [6] 18.7 µM | [7] 29 µM | [8] 12.1 µM

CCCCCCCCCCCCc1ccccc1S(=O)(=O)O
active: [1] 12 µM | [4] 156 µM
inactive: [2] | [3] | [9] | [10] | [11] | [12] | [14]
